Results taken from PubChem BioAssay (NCATS).
Inconclusive results are not listed. Entries that show only a call come without a potency. The source made the active and inactive calls. The call rests on the fitted dose curve; in most records, active means well fitted inhibition curve with a large enough effect; inconclusive means small, poorly fitted or top-dose-only effect; inactive means no such curve, though single readings can be large or run the other way. Starred links: 1 amine or outer side, 2 acyl side, 3 side chain; linkers in the order of their positions; H or OH if unused. Positions of bridges follow the written chain, without caps; N, C: chain ends. Non-standard residues stand in square brackets, D forms with d. Residues, ends and D or L forms follow the SMILES beside them. Chains are numbered I, II in the order given. Actinocin(9to1) = Cc1c2oc3c(C)ccc(C(=O)[*:1])c3nc-2c(C(=O)[*:2])c(N)c1=O; NMeV = CN[CH](C(=O)O)C(C)C; Sar = CNCC(=O)O

Assay: qHTS Screen of the MIPE 4.0 Collection Against Ewings Sarcoma (TC71) (AID 1259253); further: nearly all actives have a fitted effect of over 40% in size
Conditions: TC71 Ewing sarcoma viability, CellTiter-Glo, 48 h; series mostly up to 45.8 µM
In short: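 Log-phase cells in RPMI with 5% FBS attached for 4 h, then received compounds as a titration for 48 h at 37C, 5% CO2. Viability was read by CellTiter-Glo luminescence and normalized to DMSO and no-cell wells.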
Potency means the concentration at half of the fitted maximal effect.

Structure (SMILES)	Potency
CCCCCCCCCCCCCCCC(=O)OC[C@@H](NC(=O)C(Cl)Cl)[C@H](O)c1ccc([N+](=O)[O-])cc1	inactive
Cn1cc(C[C@@H](N)C(=O)O)c2ccccc21	inactive
Cc1cc(-c2nnc3n2CCCCC3)c(C)n1-c1ccccc1	inactive
O=[N+]([O-])c1cn2c(n1)OC[C@@H](OCc1ccc(OC(F)(F)F)cc1)C2	3.72 µM (active)
N[C@H]1CN(c2c(F)cc3c(=O)c(C(=O)O)cn(C4C[C@@H]4F)c3c2Cl)CC12CC2 (stereo not given in full)	inactive
C=CC1=C(C(=O)O)N2C(=O)[C@@H](NC(=O)C(=NO)c3csc(N)n3)[C@H]2SC1	inactive
C[C@@H](Cc1cc2c(c(C(N)=O)c1)N(CCCO)CC2)NCCOc1ccccc1OCC(F)(F)F	inactive
C[C@H]1COc2c(N3CCN(C)CC3)c(F)cc3c(=O)c(C(=O)O)cn1c23	inactive
C=CCNC1=C2C[C@@H](C)C[C@H](OC)[C@@H](O)[C@@H](C)C=C(C)[C@H](OC(N)=O)[C@@H](OC)C=CC=C(C)C(=O)NC(=CC1=O)C2=O	3.72 µM (active)
CCNC(=O)c1cc2c(-c3cc(OCCN4CCCC4)c(Cl)cc3Cl)nc(N)nc2s1	1.32 µM (active)
COC(=O)[C@H](CCCN=C(N)N)NS(=O)(=O)c1ccc(C)cc1	inactive
CCCNS(=O)(=O)Nc1ncnc(OCCOc2ncc(Br)cn2)c1-c1ccc(Br)cc1	inactive
Cn1cc(C=CC(=O)c2cccc(F)c2)cc1C=CC(=O)NO	18.7 µM (active)
C[C@@H]1CC[C@@]2(OC1)OC1CC3C4CC=C5CC(O)CCC5(C)C4CCC3(C)C1[C@@H]2C (stereo not given in full)	inactive
CCN1CCN(C(=O)N[C@H](C(=O)N[C@@H]2C(=O)N3C(C(=O)O)=C(CSc4nnnn4C)CS[C@@H]23)c2ccc(O)cc2)C(=O)C1=O	inactive
Cn1c(Nc2ccc(C(F)(F)F)cc2)nc2cc(Oc3ccnc(-c4ncc(C(F)(F)F)[nH]4)c3)ccc21	7.43 µM (active)
CC(C)(O)[C@H]1CC[C@@](C)([C@H]2[C@@H](O)C[C@@]3(C)[C@@H]4C[C@H](O[C@@H]5O[C@H](CO)[C@@H](O)[C@H](O)[C@@H]5O)[C@H]5C(C)(C)[C@@H](O[C@@H]6OC[C@@H](O)[C@H](O)[C@@H]6O)CC[C@@]56C[C@@]46CC[C@]23C)O1	8.33 µM (active)
CC(=O)O[C@H]1C[C@@H]2CC[C@H]3[C@H]4C[C@H]([N+]5(C)CCCCC5)[C@@H](OC(C)=O)[C@@]4(C)CC[C@@H]3[C@@]2(C)C[C@H]1[N+]1(C)CCCCC1	1.05 µM (active)
O=C1c2c(O)cccc2[C@@H]([C@@H]2O[C@H](CO)[C@@H](O)[C@H](O)[C@H]2O)c2cc(CO)cc(O)c21	inactive
Nc1nc(=O)n([C@H]2C[C@H](O)[C@@H](CO)O2)cc1F	0.0935 µM (active)

Structure (SMILES)	Potency
O=C(O)CCCCC(CCSCc1ccccc1)SCc1ccccc1 (stereo not given)	inactive
OCCNC1CCCc2c1[nH]c1ccc(-c3ccccc3)cc21 (stereo not given)	20.9 µM (active)
C=C1C(=O)O[C@H]2[C@@H]1CCC(C)=CCC[C@@]1(C)O[C@@H]21	10.5 µM (active)
CCCNC(=O)[C@H]1O[C@H]1C(=O)N[C@H](C(=O)N1CCC[C@@H]1C(=O)OC)C(C)CC (stereo not given in full)	6.62 µM (active)
CC(C)(O)Cn1c(NC(=O)c2ccc(-c3cn[nH]c3)s2)nc2cc(CN3CCOCC3)ccc21	1.66 µM (active)
CC[C@H](CC[C@@H](C)[C@H]1CC[C@H]2[C@@H]3CC=C4C[C@@H](O)CC[C@]4(C)[C@@H]3CC[C@]12C)C(C)C	inactive
Nc1ccc(C(=O)Nc2cccc(-c3nc(N4CCOCC4)c4oc5ncccc5c4n3)c2)cn1	16.6 µM (active)
CC(=O)OCC(=O)[C@@]12N=C(C)O[C@H]1C[C@H]1[C@@H]3CCC4=CC(=O)C=C[C@]4(C)[C@@H]3[C@@H](O)C[C@@]12C	inactive
COC(=O)[C@@H]1[C@H]2C[C@@H]3c4[nH]c5ccccc5c4CCN3C[C@@H]2CC[C@@H]1O	inactive
Cc1c2oc3c(C)ccc(C(=O)NC4C(=O)NC(C(C)C)C(=O)N5CCCC5C(=O)N(C)CC(=O)N(C)C(C(C)C)C(=O)OC4C)c3nc-2c(C(=O)NC2C(=O)NC(C(C)C)C(=O)N3CCCC3C(=O)N(C)CC(=O)N(C)C(C(C)C)C(=O)OC2C)c(N)c1=O (stereo not given) (I: TVP[Sar][NMeV] / II: TVP[Sar][NMeV]; ester I:1-I:C, II:1-II:C; linker I:N-II:N via Actinocin(9to1); configuration not given here)	inactive
C[C@H]1C[C@H]2[C@@H]3CCC4=CC(=O)C=C[C@]4(C)[C@@H]3C(=O)C[C@]2(C)[C@@]1(O)C(=O)CO	inactive
CC(=CC(=O)Nc1ccccc1C(=O)O)c1ccc2ccccc2c1	13.2 µM (active)
C[C@H](NC(=O)[C@@H](O)c1cc(F)cc(F)c1)C(=O)N[C@@H]1C(=O)N(C)c2ccccc2-c2ccccc21	20.9 µM (active)
O=C1NCCc2[nH]c(-c3ccncc3)cc21	2.64 µM (active)
Cc1noc(-c2ccc(CSCCC(=O)O)cc2)c1NC(=O)OC(C)c1ccccc1Cl (stereo not given)	inactive
CC[C@H]1OC(=O)[C@H](C)[C@@H](O[C@H]2C[C@@](C)(OC)[C@@H](O)[C@H](C)O2)[C@H](C)[C@@H](O[C@@H]2O[C@H](C)C[C@H](N(C)C)[C@@H]2O)[C@](C)(OC)C[C@@H](C)C(=O)[C@H](C)[C@@H](O)[C@]1(C)O	inactive
CC(=O)SCC(Cc1ccccc1)C(=O)NCC(=O)OCc1ccccc1 (stereo not given)	0.833 µM (active)
COc1cccc2c1C(=O)c1c(O)c3c(c(O)c1C2=O)C[C@@](O)(C(=O)CO)C[C@@H]3O[C@H]1C[C@H](N)[C@@H](O)[C@H](C)O1	0.187 µM (active)
CC(C)Oc1ccc(C(=O)N[C@H](CNC(=O)CN(C)C)Cc2ccc(-c3cn4cccc([C@H](C)O)c4n3)cc2)cc1Cl	0.372 µM (active)
N#Cc1cc(NC(=O)Nc2nnc(-c3ccncc3)s2)ccc1-c1cn[nH]c1	inactive
